Reference: PubChem BioAssay (Tox21)
Several values for one entry are separate records, joined by “and”; a condition that tells them apart may be missing. Equal values may be shown once. Results filed as inconclusive are left out. Values without a mark were called inactive. Activity calls are given as the source filed them. Calls follow the shape of the dose curve; as a rule, active = well fitted cell-killing curve with a large enough effect in the repeat runs; inconclusive = weak or mixed curves, or effect the other way; inactive = flat fitted curve, though single readings scatter.
% is scaled to controls: 0 for no effect and ±100 for the full control effect; potency is read from the fitted curve at half-maximal effect.

Assay: Nuclear factor erythroid 2-related factor 2/antioxidant responsive element (Nrf2/ARE) small molecule agonists: qHTS cell viability counter screen in human keratinocytes (AID 1919968); also: nearly all actives have a fitted effect of over 55% in size
Conditions: KeratinoSens HaCaT ARE cells viability, CellTiter-Fluor, 24 h; series mostly up to 92.4 µM; activity change, negative = cytotoxicity: at the top concentration
In short: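 Measured as CellTiter-Fluor fluorescence, this readout tracks cytotoxicity in the same wells as the ARE-luciferase screen. HaCaT reporter cells (1,500/well) received compounds after a 5 h pre-incubation and were exposed for 23 h.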
With `CCC(N)(CO)CO` the “activity change, negative = cytotoxicity” value was 1.7%.
In the case of `CCCCOC(=O)CCS`, the “activity change, negative = cytotoxicity” value was 1.64%.
For `CC(=O)S[C@H](C(=O)N[C@H]1Cc2ccccc2[C@H]2CCC[C@@H](C(=O)O)N2C1=O)C(C)C`, the “activity change, negative = cytotoxicity” value was 0.0549%.
In the case of `CCCCCCCCCOS(=O)(=O)O`, the “activity change, negative = cytotoxicity” value was 1.24%.
In the case of `COC(=O)c1ccc([N+](=O)[O-])cc1`, the “activity change, negative = cytotoxicity” value was 1.86%.
With `COC(=O)Cc1cccc2ccccc12` the “activity change, negative = cytotoxicity” value was -2.3%.
In the case of `CCCCCCCCCCCC(=O)OC[C@@H](O)[C@H]1OC[C@H](OCCO)[C@H]1OCCO`, the “activity change, negative = cytotoxicity” value was 0.543%.
In the case of `CCCCCCCC(=O)OCCCCCC`, the “activity change, negative = cytotoxicity” value was 1.53%.
In the case of `CC(=O)NC(Cc1ccccc1)C(=O)O` (stereo not given), the “activity change, negative = cytotoxicity” value was 19.6% [at 42.5 µM].
With `Cc1nc2ccccc2s1` the “activity change, negative = cytotoxicity” value was 0.104%.
In the case of `CCO[Si](C)(C)OCC`, the “activity change, negative = cytotoxicity” value was 0.142%.
For `Cc1nc(-c2ccc3c(c2)CCN(CCC2CCC(NC(=O)/C=C/c4ccc(F)cc4)CC2)CC3)no1` (stereo not given), the “activity change, negative = cytotoxicity” value was 1.23% [at 42.5 µM].
With `O=C(O)CCS` the “activity change, negative = cytotoxicity” value was -3.86%.
For `CCN(CC#N)c1cccc(C)c1`, the “activity change, negative = cytotoxicity” value was 7.42%.
In the case of `CC(C)(C)c1ccc(O)c(C(C)(C)C)c1`, the Potency was 27.2 µM (active) and 43.3 µM (active).
In the case of `CC12CC3CC(C)(C1)CC(N)(C3)C2`, the “activity change, negative = cytotoxicity” value was 1.37% [at 42.5 µM].
With `O=C(/N=N/C(=O)OCc1ccccc1)OCc1ccccc1` the “activity change, negative = cytotoxicity” value was -6.61%.
For `CC(C)C(=O)O`, the “activity change, negative = cytotoxicity” value was -0.001%.
With `c1ccc2cc3c4ccccc4c4ccccc4c3cc2c1` the “activity change, negative = cytotoxicity” value was 9.32%.
In the case of `CO[Si](CCCNCCC[Si](OC)(OC)OC)(OC)OC`, the “activity change, negative = cytotoxicity” value was -1.72%.
With `CCCCCCCCS(=O)(=O)Cl` the “activity change, negative = cytotoxicity” value was 4.75%.
In the case of `C=Cc1ccccn1`, the “activity change, negative = cytotoxicity” value was 0.178%.
For `Nc1ccc(S(=O)(=O)Nc2ccc(Cl)nn2)cc1`, the “activity change, negative = cytotoxicity” value was 6.32% [at 42.5 µM].
In the case of `COC(=O)c1ccccc1C(=O)O`, the “activity change, negative = cytotoxicity” value was -4.89%.
In the case of `CC(=O)SC[C@@H](C)C(=O)N1CCC[C@H]1C(=O)N[C@@H](Cc1ccccc1)C(=O)O`, the “activity change, negative = cytotoxicity” value was 0.705% [at 42.5 µM].
